Max response, Potency and outcome data for 19 molecules are collected here from PubChem BioAssay (NCATS).

Several values for one entry are separate records, joined by “and”; a condition that tells them apart may be missing. Equal entries are not always repeated. Results filed as inconclusive are left out. A structure can be active in one record and inactive in another. A number with no mark means an inactive call. Activity calls are given as the source filed them. The call rests on the fitted dose curve; in most records, active means well fitted inhibition curve with a large enough effect; inconclusive means small, poorly fitted or top-dose-only effect; inactive means flat fitted curve, though single readings scatter.

Test [1] concerns CRL-7250. Briefly: Cytotoxic Profiling of Annotated Libraries Using Quantitative High-Throughput Screening (AID 1296008). Further: potency means the concentration at half of the fitted maximal effect. On Max response: on the % scale 0 is the no-effect control and ±100 the full control effect. The settings on record: Five cell lines viability, CellTiter-Glo ATP luminescence, 48-72 h; max response: stronger effect = lower value. An outline of the steps:
(§1)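 Cytotoxicity was measured as CellTiter-Glo ATP luminescence, read after 10 min at room temperature. Compound treatment of the cells lasted 48 or 72 hr at 37 degrees Celsius in a qHTS format.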

In the next test the test system is HEK293. The description is as above. The settings on record: Five cell lines viability, CellTiter-Glo ATP luminescence, 48-72 h; max response: stronger effect = lower value. An outline of the steps: as §1
For test [2], the system named is HaCat. The test is described as above. The conditions noted are these: Five cell lines viability, CellTiter-Glo ATP luminescence, 48-72 h; max response: stronger effect = lower value. An outline of the steps: as §1
The next test has as its system KB-3-1. The description is as above. The settings on record: Five cell lines viability, CellTiter-Glo ATP luminescence, 48-72 h; max response: stronger effect = lower value. An outline of the steps: as §1
A further test relates to NIH3T3. The description is as above. The conditions noted are these: Five cell lines viability, CellTiter-Glo ATP luminescence, 48-72 h; max response: stronger effect = lower value. An outline of the steps:
as §1

A further test relates to TAB165. Briefly: qHTS profiling for inhibitors of Plasmodium falciparum proliferation (AID 504749). Further: potency means the concentration at half of the fitted maximal effect. The conditions noted are these: P. falciparum in erythrocytes, SYBR Green DNA, 72 h; series mostly up to 28.7 µM. An outline of the steps: (§2)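 SYBR Green fluorescence of parasite DNA, read after lysis and overnight dark incubation, measured growth over 72 h in erythrocyte culture at 0.3% parasitemia and 2.5% hematocrit. Data normalised to DMSO and 0.29 uM artemisinin, with plate-drift correction.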

For the next test, the system named is W2. The description is as above. The conditions noted are these: P. falciparum in erythrocytes, SYBR Green DNA, 72 h; series mostly up to 28.7 µM. An outline of the steps:
as §2

The subject of test [3] is HACAT. The test can be described thus: qHTS assay to identify novel small-molecules to repurpose for Merkel cell carcinoma treatment (AID 1296009). The conditions noted are these: MCC and control cell lines, CellTiter-Glo viability, 72 h; at 44.8 µM (top of the series) unless noted. The essentials: (§3)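 Cell viability, measured as CellTiter-Glo luminescence, was normalized between DMSO and no-cell wells. The cells had been exposed to 8- or 11-point compound dilutions for 72 hr at 37 degree celsius.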

In test [4] the test system is CRL-7250. The description is as above. The settings on record: MCC and control cell lines, CellTiter-Glo viability, 72 h; at 44.8 µM (top of the series) unless noted. An outline of the steps: as §3
Another test relates to HEK293T. The test is described as above. The conditions noted are these: MCC and control cell lines, CellTiter-Glo viability, 72 h. An outline of the steps: as §3
The mark [5] stands for this setting: at 44.8 µM (top of the series) unless noted.
Further: nearly all actives have a fitted effect of over 60% in size.

Consider `COc1cc(CC(C)N)cc(OC)c1OC` (centres undefined), for which the max response in the test with CRL-7250 [1] was -18.9%; with HEK293, -9.05%; in the test on HaCat [2] it was 2.22%; in the test with KB-3-1, -7.25%; with NIH3T3, -5.38%.
For `C=C(C)[C@H]1CN[C@H](C(=O)O)[C@H]1CC(=O)O`, the Potency result with TAB165 and with W2 was “inactive” each time. In addition, the max response was 1.07% with CRL-7250 [1], 0.123% in the test with HEK293 and 4.34% with KB-3-1. In addition, the molecule was called inactive in the test with HaCat [2], in the test with NIH3T3 and in the test on HACAT [3].
Take `O=c1[nH]oc2c1CCNC2`: the Potency entry in the test on TAB165 and in the test with W2 was “inactive” throughout. Moreover, the max response with CRL-7250 [1] is -16.5%; in the test with HEK293, -2.62%; with KB-3-1 it was -7.07%; with NIH3T3, -9.67%. In addition, the molecule was classed as inactive in the test on HaCat [2] and with HACAT [3].
For the molecule `CCOC(=O)CC(SP(=S)(OC)OC)C(=O)OCC` (centres undefined), the Potency entry in the test on TAB165 and with W2 was “inactive” in each case. Moreover, the max response with CRL-7250 [1] was -3.52%; in the test on HaCat [2], -7.37% and 2.49%; with KB-3-1, -10.3% and -23.1%; with NIH3T3, -6.65% and 2.23%. Also, the molecule was classed as inactive with CRL-7250 [1], in the test on CRL-7250 [4], in the test on HEK293T (at 44.8 µM (top of the series)) and with HEK293T (at 92 µM (top of the series)).
`COP(=S)(OC)Oc1cc(Cl)c(Cl)cc1Cl`: the max response with CRL-7250 [1] is -8.37%; in the test on HEK293 it was 1.74%; in the test on HaCat [2], 4.52%; in the test with KB-3-1 it was -14.4%; with NIH3T3 it was -6.48%. Also, the Potency in the test on KB-3-1 was 0.146 µM (active).
Regarding `Nc1ccccc1`, the results for the max response with CRL-7250 [1], in the test with KB-3-1 and with NIH3T3 were -1.03%, -12% and -0.773%, respectively. Moreover, the call in the test on HEK293, in the test on HaCat [2], in the test on HACAT [3] and with HEK293T (setting [5]) was inactive.
Take `O=C(O)CCCc1ccc(N(CCCl)CCCl)cc1`: in the test on TAB165, the Potency result is “inactive”. The outcome in the test with CRL-7250 [1], in the test on HaCat [2], with KB-3-1, with CRL-7250 [4] and in the test on HACAT [3] was inactive. For the same molecule, the max response in the test with HEK293 is -24.7%; in the test on KB-3-1, 1.55%; with NIH3T3 it was -8.46% and -0.549%.
For the molecule `O=C(O)/C=C\C(=O)O`, the max response with CRL-7250 [1] was -1.31%; in the test with HEK293, -3.36%; in the test on HaCat [2] it was 1.05%; in the test on KB-3-1, -5.31%; in the test with NIH3T3, -5.56%.
For `CC(NC(C)(C)C)C(=O)c1cccc(Cl)c1` (centres undefined), the max response was -10.7% in the test with CRL-7250 [1]; -7.82% in the test on HaCat [2]; -3.99% and 2.03% and 8.68% with KB-3-1; -22.3% and 1.31% with NIH3T3. Besides, the result in the test with CRL-7250 [1], with HaCat [2], with NIH3T3, in the test on CRL-7250 [4], in the test with HACAT [3] and in the test with HEK293T (setting [5]) was inactive.
As for `CC(=O)OCC1=C(C(=O)O)N2C(=O)[C@@H](N)[C@H]2SC1`, the max response in the test with CRL-7250 [1] was -3.91%; with HEK293, 0.778% and -3.29%; in the test with HaCat [2] it was -3.66% and 4.2%; with KB-3-1, -19.8%; in the test with NIH3T3 it was 1.92% and 4.65%. Further, the result with CRL-7250 [1], in the test with KB-3-1 and in the test with CRL-7250 [4] was inactive.
For the molecule `CN1CC[C@]23c4c5ccc(O)c4O[C@H]2[C@@H](O)CC[C@H]3[C@H]1C5`, the molecule was called inactive in the test on CRL-7250 [1] and in the test with HaCat [2]. Also, the max response in the test on HEK293 was -12.9%; with KB-3-1 it was -2.83%; in the test with NIH3T3, 0.466%. The outcome in the test on CRL-7250 [4] and in the test with HACAT [3] was “inactive [at 92 µM]” in each case.
In the case of `NNc1ccccc1`, the Potency entry in the test on TAB165 is “inactive”. Besides, the call with CRL-7250 [1] and with CRL-7250 [4] was inactive. For the same molecule, the max response in the test on HEK293 is 3.08%; in the test with HaCat [2], 1.05%; with KB-3-1, -8.39%; in the test with NIH3T3, 4.99%.
In the case of `O=c1c(C2CC(c3ccc(-c4ccc(Br)cc4)cc3)Cc3ccccc32)c(O)sc2ccccc12` (centres undefined), the max response with CRL-7250 [1] is 0.288%.
As to `O=C1c2ccccc2C(=O)c2ccccc21`, the Potency with W2 is 6.75 µM (active). In addition, the max response in the test with CRL-7250 [1] was -3.19%; with KB-3-1 it was -11.4%; in the test with NIH3T3 it was -2.39%. Also, the outcome with HEK293 and in the test with HaCat [2] was inactive. The outcome with HACAT [3] and in the test on HEK293T (setting [5]) was “inactive [at 17.4 µM]” in each case.
Regarding `CC(C)C[C@H](CN)CC(=O)O`, the max response is -0.456% in the test with CRL-7250 [1]; 2.24% in the test on HEK293; -0.0678% with HaCat [2]; -13.5% and 1.18% in the test on KB-3-1; -13.2% with NIH3T3.
For the molecule `COc1ccc2c(c1OC)C(=O)O[C@H]2[C@@H]1c2cc3c(cc2CCN1C)OCO3`, the max response with CRL-7250 [1] was 0.738%; in the test on HEK293, -2.03%; in the test with HaCat [2], -4.43%; in the test on KB-3-1 it was 3.84%.
Consider `[N-]=[N+]=CC(=O)OC[C@H](N)C(=O)O`, for which the max response with CRL-7250 [1] was -7.47%; in the test on HEK293, 4.4%; with HaCat [2], -3.83%; in the test on KB-3-1, -24.6%; in the test on NIH3T3, -9.9%.
Regarding `C[C@]12CC[C@@H]3c4ccc(OC(=O)N(CCCl)CCCl)cc4CC[C@H]3[C@@H]1CC[C@@H]2OP(=O)(O)O`, the Potency in the test with CRL-7250 [1] was 10.5 µM (active). Also, the molecule was called inactive in the test with CRL-7250 [1], in the test with HaCat [2], in the test on KB-3-1, in the test on CRL-7250 [4] and in the test with HACAT [3]. Besides, the max response was 4.84% in the test with HaCat [2], -0.529% in the test with KB-3-1 and 2.9% in the test on NIH3T3.
Consider `COP(=S)(OC)Oc1ccc(SC)c(C)c1`, for which the Potency result in the test on TAB165 and in the test on W2 was “inactive” in each case. Further, the max response in the test with CRL-7250 [1] was -0.812%; with HEK293 it was -0.0428%; in the test on HaCat [2] it was -0.754%; in the test on KB-3-1, -16.5%; in the test with NIH3T3, -0.878%.
